Measured values published in PubChem BioAssay (NCATS).
“And” between values parts separate entries of the source, which are not always exact repeats. Equal values may be shown once. Records with an inconclusive call do not appear. Some compounds were tested as several samples or in several runs, with calls that do not always agree. The source made the active and inactive calls. Unless noted, calls follow the shape of the dose curve; as a rule, active = well fitted curve in the direction sought with a large enough effect; inconclusive = small, poorly fitted or top-dose-only effect, or another doubt; inactive = no such curve, though single readings can be large; an effect the other way counts as inactive or inconclusive.

Experiments:
Hek293T = assay: Primary qHTS to identify gynecologic anti-cancer compounds using libraries of approved drugs and bioactive compounds (AID 1345084); details: Gynecologic cancer cell panel viability, ATPlite luminescence, 48 h, control line for the selectivity index; series mostly up to 57.5 µM; also: nearly all actives have a fitted effect of over 55% in size; also: potency is read from the fitted curve at half-maximal effect
Method in brief: (§1)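 Cells, 1,000 per well, plated 16 h, then exposed 48 h at 37 C to compounds. Viability by ATPlite luminescence after 15 min at room temperature.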

JEG-3 = assay: as above; details: Gynecologic cancer cell panel viability, ATPlite luminescence, 48 h; series mostly up to 57.5 µM
Method in brief: as §1

PA-1 = assay: as above; details: Gynecologic cancer cell panel viability, ATPlite luminescence, 48 h; series mostly up to 57.5 µM
Method in brief: as §1

Tov-21-G = assay: as above; details: Gynecologic cancer cell panel viability, ATPlite luminescence, 48 h; series mostly up to 57.5 µM
Method in brief: as §1

Tov112D = assay: as above; details: Gynecologic cancer cell panel viability, ATPlite luminescence, 48 h; series mostly up to 57.5 µM
Method in brief: as §1

[1] = Drug repurposing screens with cells derived from glioblastoma tumor samples (AID 1345199); details: GBM patient neurospheres viability, ATP luminescence, 48 h; also: nearly all actives have a fitted effect of over 40% in size; also: potency is read from the fitted curve at half-maximal effect; as to activity, negative = cell killing: % is scaled to controls: 0 for no effect and ±100 for the full control effect
Method in brief: (§2)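 Four patient lines of CD133+ GBM neurospheres were screened at several concentrations; hits were retested in those lines plus three slower-growing GBM lines, using 48-hour treatment and ATP-based viability.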

astro = assay: as above; details: viability, ATP luminescence, 48 h; series mostly up to 45.9 µM
Method in brief: as §2

OV90 = assay: Primary qHTS to identify gynecologic anti-cancer compounds using libraries of approved drugs and bioactive compounds (AID 1345084); details: Gynecologic cancer cell panel viability, ATPlite luminescence, 48 h; series mostly up to 57.5 µM; also: nearly all actives have a fitted effect of over 55% in size; also: potency is read from the fitted curve at half-maximal effect
Method in brief: as §1

SKOV3 = assay: as above; details: Gynecologic cancer cell panel viability, ATPlite luminescence, 48 h; series mostly up to 57.5 µM
Method in brief: as §1

[2] = biological target: Nuclear receptor subfamily 1 group I member 2 (Rattus norvegicus) (UniProt Q9R1A7); assay: qHTS assay for small molecule activators of the rat pregnane X receptor (rPXR) signaling pathway (AID 651751; call rule not given here; also: 0% is about no effect); details: rPXR reporter cells, luciferase (One-Glo), 24 h
Sequence of Nuclear receptor subfamily 1 group I member 2 (Rattus norvegicus) (Q9R1A7 whole entry, looked up): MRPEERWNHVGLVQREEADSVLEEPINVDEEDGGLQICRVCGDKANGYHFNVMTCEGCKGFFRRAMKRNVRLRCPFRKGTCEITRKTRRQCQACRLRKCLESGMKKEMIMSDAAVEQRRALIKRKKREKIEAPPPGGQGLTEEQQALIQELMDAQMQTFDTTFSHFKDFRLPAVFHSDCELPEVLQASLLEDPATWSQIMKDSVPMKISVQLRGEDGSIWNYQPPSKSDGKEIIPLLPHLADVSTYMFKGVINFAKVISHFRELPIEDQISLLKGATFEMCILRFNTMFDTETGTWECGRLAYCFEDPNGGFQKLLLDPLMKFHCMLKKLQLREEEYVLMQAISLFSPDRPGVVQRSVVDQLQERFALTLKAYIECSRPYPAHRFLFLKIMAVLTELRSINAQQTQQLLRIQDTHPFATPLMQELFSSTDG

[3] = qHTS assay for small molecule activators of the human pregnane X receptor (PXR) signaling pathway (AID 720659; call rule not given here; also: 0% is about no effect)
[4] = qHTS assay to identify inhibitors of the type 1 interferon - major histocompatibility complex class I in skeletal muscle: Counter screen cell viability and HiBit confirmation (AID 1347412); details: iHSKM muscle cells + IFN-b, HiBiT or CellTiter-Glo, 24 h; for activity change, negative = inhibition: at 45.9 µM (top of the series); also: potency is read from the fitted curve at half-maximal effect; as to activity change, negative = inhibition: % is scaled to controls: 0 for no effect and ±100 for the full control effect; as to all read-outs here: nearly all actives have a fitted effect of over 60% in size
Method in brief: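 Human myoblast knock-in line, 4.0 ng/ml IFN-beta stimulation, 24 h compound treatment. Endpoints: HiBiT lytic luminescence (HLA-B level) and CellTiter Glo (ATP). Dosing 12 concentrations, 3-fold steps, 46 uM highest final.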

[5] = at 20 µM (top of the series), tumour line C
[6] = at 45.9 µM (top of the series), tumour line B
[7] = at 45.9 µM (top of the series), tumour line D
[8] = at 46 µM (top of the series), tumour line A
[9] = at 46.1 µM (top of the series), tumour line C

CCCCN(CCCC)CCC(O)c1cc2c(Cl)cc(Cl)cc2c2cc(C(F)(F)F)ccc12 (stereo not drawn)
inactive: Potency (Hek293T) | Potency (JEG-3) | Potency (PA-1) | Potency (Tov-21-G) | Potency (Tov112D) | activity, negative = cell killing [1, 5] -14% | Potency (astro)
active: Potency ([1]; tumour line A) 11.2 µM | Potency ([1]; tumour line B) 10 µM | Potency ([1]; tumour line D) 11.2 µM

O=C(O)c1cc(=O)c2c(OCC(O)COc3cccc4oc(C(=O)O)cc(=O)c34)cccc2o1
inactive: Potency (Hek293T) | Potency (OV90) | Potency (PA-1) | Potency (SKOV3) | Potency (Tov-21-G) | Potency (Tov112D) | activity, negative = cell killing [1, 6] -3.77% | activity, negative = cell killing [1, 7] -23.3% | activity, negative = cell killing [1, 8] -3.33% | activity, negative = cell killing [1, 9] 5.01% | Potency (astro)

CCN(CC)C(=S)SSC(=S)N(CC)CC
active: Potency (Hek293T) 8.91 µM | Potency (JEG-3) 28.2 µM | Potency (OV90) 4.47 µM | Potency (SKOV3) 631 nM and 1.41 µM | Potency (astro) 63.1 µM
inactive: max response [2] -4.1%

O=C(O)CCNC(=O)c1ccc(N=Nc2ccc(O)c(C(=O)O)c2)cc1
inactive: Potency (Hek293T) | Potency (JEG-3) | Potency (OV90) | Potency (PA-1) | Potency (Tov-21-G) | Potency (Tov112D) | Potency (astro)

Nc1ccc(S(N)(=O)=O)cc1
inactive: Potency (Hek293T) | Potency (JEG-3) | Potency (OV90) | Potency (PA-1) | Potency (Tov-21-G) | Potency (Tov112D) | Potency (astro) | max response [2] 5.05% | outcome [3]

NNc1nncc2ccccc12
inactive: Potency (Hek293T) | Potency (JEG-3) | Potency (PA-1) | Potency (SKOV3) | Potency (Tov-21-G) | Potency (Tov112D) | activity, negative = cell killing [1, 5] -13.5% | activity, negative = cell killing ([1]; at 21.2 µM (top of the series), tumour line B) -20% | activity, negative = cell killing ([1]; at 21.2 µM (top of the series), tumour line D) -12.5% | Potency (astro)

Cc1ccc(C(=O)c2cc(O)c(O)c([N+](=O)[O-])c2)cc1
inactive: Potency (Hek293T) | Potency (JEG-3) | Potency (OV90) | Potency (SKOV3) | Potency (Tov-21-G) | Potency (Tov112D)

CCCCCCCCOc1ccccc1C(=O)Nc1ccc(C(=O)OCC[N+](C)(CC)CC)cc1
inactive: Potency (Hek293T) | Potency (JEG-3) | Potency (OV90) | Potency (Tov-21-G) | Potency (Tov112D) | activity, negative = cell killing [1, 9] -98.5%
active: Potency ([1]; tumour line A) 14.1 µM | Potency ([1]; tumour line B) 17.8 µM

Cc1ccc(Nc2nccc(N(C)c3ccc4c(C)n(C)nc4c3)n2)cc1S(N)(=O)=O
active: Potency (SKOV3) 14.1 µM | Potency ([1]; tumour line A) 2.51 µM | Potency ([1]; tumour line D) 7.08 µM
inactive: Potency (Hek293T) | Potency (JEG-3) | Potency (PA-1) | Potency (Tov112D) | activity, negative = cell killing [1, 6] -23.7%

COc1cc2nc(N3CCN(C(=O)C4CCCO4)CC3)nc(N)c2cc1OC (stereo not drawn)
inactive: Potency (Hek293T) | Potency (JEG-3) | Potency (OV90) | Potency (Tov-21-G) | Potency (Tov112D) | activity, negative = cell killing [1, 6] -11.4% | activity, negative = cell killing [1, 7] -6.51% | activity, negative = cell killing [1, 9] -17.4% | Potency (astro)

O=C(NOCC1CC1)c1ccc(F)c(F)c1Nc1ccc(I)cc1Cl
active: Potency (OV90) 7.08 µM and 3.55 µM | Potency (astro) 2.51 µM
inactive: Potency (Hek293T) | Potency (JEG-3) | Potency (SKOV3)
28.2 µM (active) and inactive: Potency (Tov112D)

Nc1ncn([C@H]2C[C@H](O)[C@@H](CO)O2)c(=O)n1
inactive: Potency (Hek293T) | Potency (JEG-3) | Potency (OV90) | Potency (SKOV3) | Potency (Tov-21-G) | activity, negative = cell killing [1, 6] -23% | activity, negative = cell killing [1, 7] -5.51% | activity, negative = cell killing [1, 8] -24.9% | activity, negative = cell killing [1, 9] -19.7% | Potency (astro)

O=C(O)c1cccnc1Nc1cccc(C(F)(F)F)c1
inactive: Potency (Hek293T) | Potency (JEG-3) | Potency (PA-1) | Potency (SKOV3) | Potency (Tov-21-G) | Potency (Tov112D) | activity, negative = cell killing [1, 6] -15.9% | activity, negative = cell killing [1, 7] -4.12%

O=C(c1ccccc1)c1ccc2n1CCC2C(=O)O (stereo not drawn)
inactive: Potency (Hek293T) | Potency (JEG-3) | Potency (OV90) | Potency (PA-1) | Potency (Tov-21-G) | Potency (Tov112D) | Potency (astro)

Cc1cc(C2CCCCC2)n(O)c(=O)c1
active: Potency (Hek293T) 7.08 µM | Potency (PA-1) 2 µM | Potency (SKOV3) 10 µM | Potency (Tov112D) 7.08 µM

COc1c2occc2cc2ccc(=O)oc12
inactive: Potency (JEG-3) | Potency (OV90) | Potency (PA-1) | Potency (SKOV3) | Potency (Tov-21-G) | Potency (Tov112D) | activity, negative = cell killing [1, 6] -22.6% | activity, negative = cell killing [1, 7] -10.6% | activity, negative = cell killing [1, 9] -21.4% | Potency (astro) | max response [2] 0.0225% and 5.31%

CC1(C)CCC(C)(C)c2cc(NC(=O)c3ccc(C(=O)O)cc3)ccc21
inactive: Potency (Hek293T) | Potency (JEG-3) | Potency (OV90) | Potency (PA-1) | Potency (Tov-21-G) | Potency (Tov112D) | activity change, negative = inhibition ([4]; HiBiT) 1.95% | activity change, negative = inhibition ([4]; Viability) -0.914%

Cc1cc(O)c2c(c1)C(=O)c1cc(O)cc(O)c1C2=O
inactive: max response [2] 1.52% and -0.614%

CNC[C@@H](O)[C@@H](O)[C@H](O)[C@H](O)CO
inactive: activity, negative = cell killing [1, 6] 0.477% | activity, negative = cell killing [1, 7] -17.4% | activity, negative = cell killing [1, 9] -4.13% | Potency (astro)

COC1=C(OC)C(=O)C(CCCCCCCCCCO)=C(C)C1=O
inactive: Potency (OV90) | Potency (SKOV3) | Potency (Tov-21-G) | activity, negative = cell killing [1, 6] -9.04% | activity, negative = cell killing [1, 9] 1.43%

O=C1c2ccccc2-c2n[nH]c3cccc1c23
active: Potency ([1]; tumour line D) 12.6 µM | Potency (astro) 10 µM
inactive: activity, negative = cell killing [1, 9] -13.2%

COc1cc(C(C)=O)ccc1OCCCN1CCC(c2noc3cc(F)ccc23)CC1
inactive: Potency (JEG-3) | Potency (PA-1) | Potency (Tov-21-G) | Potency (Tov112D) | Potency (astro)

O=C(CS(=O)Cc1ccco1)NCC=CCOc1cc(CN2CCCCC2)ccn1 (stereo not drawn)
inactive: Potency (astro)

O=Nc1c(-c2c(O)[nH]c3cc(Br)ccc23)[nH]c2ccccc12
active: Potency ([4]; HiBiT) 22.2 µM

O=c1oc2cc(O)ccc2s1
inactive: activity, negative = cell killing [1, 6] -24% | Potency (astro)
active: Potency ([1]; tumour line C) 23.1 µM

Cc1ccc(NC(=O)c2ccc(CN3CCN(C)CC3)cc2)cc1Nc1nccc(-c2cccnc2)n1
active: Potency (OV90) 35.5 µM | Potency (PA-1) 25.1 µM | Potency ([1]; tumour line A) 12.6 µM | Potency ([1]; tumour line B) 20 µM | Potency ([1]; tumour line D) 12.6 µM | Potency (astro) 20 µM
inactive: activity, negative = cell killing [1, 9] 17.6%
